The antibiotic and cytotoxicity screens of Wong et al. (2023)
The campaign covered roughly 39,000 compounds. About 1,500 (3.8%) were called active. What follows is part of a selection rich in actives, with near analogues and random picks from the rest.

What follows are compounds tested on HSkMC (human skeletal muscle cells) (assay: cytotoxicity call (relative viability < 0.9)). Settings: 10 µM.

Row | SMILES | cytotoxicity call
1 | C[C@H]1CN([C@@H](C)CO)C(=O)Cc2cc(NC(=O)Cc3cn(C)c4ccccc34)ccc2O[C@@H]1CN(C)Cc1ccc(C(F)(F)F)cc1 | active
2 | C[C@@H]1CN([C@@H](C)CO)C(=O)c2cc(NC(=O)Nc3ccc(F)cc3)ccc2O[C@@H]1CN(C)Cc1ccc(Oc2ccccc2)cc1 | active
3 | CO[C@@H]1CN(C)C(=O)c2cc(NS(=O)(=O)CC(F)(F)F)ccc2OC[C@@H](C)N(C(=O)NC(C)C)C[C@@H]1C | inactive
4 | COc1ccc(C[C@H](NC(=O)[C@H](C)NC(=O)CN2CCOCC2)C(=O)N[C@@H](Cc2ccccc2)C(=O)[C@@]2(C)CO2)cc1 | active
5 | C[C@@H]1CN([C@H](C)CO)C(=O)c2cccc(NC(=O)Nc3ccc(C(F)(F)F)cc3)c2O[C@@H]1CN(C)Cc1ccc2c(c1)OCO2 | inactive
6 | C=CCC[C@@H](Cc1ccc(F)cc1)C(=O)O[C@@H](CNC(=O)[C@@H](CC=C)CC(=O)N[C@H](CO)Cc1ccccc1)c1ccccc1 | inactive
7 | C[C@@H]1CN([C@@H](C)CO)C(=O)Cc2cc(NC(=O)Cn3cnnn3)ccc2O[C@@H]1CN(C)Cc1ccc(C(F)(F)F)cc1 | inactive
8 | C[C@@H]1CN([C@@H](C)CO)C(=O)c2cccc(NC(=O)Nc3ccc(F)cc3)c2O[C@H]1CN(C)CC1CCCCC1 | inactive
9 | COc1ccc(NC(=O)Nc2ccc3c(c2)C(=O)N([C@H](C)CO)C[C@H](C)[C@H](CN(C)Cc2ccc(Cl)c(Cl)c2)O3)cc1 | inactive
10 | C[C@H](CO)N1C[C@H](C)[C@H](CN(C)Cc2ccc(C(F)(F)F)cc2)Oc2ccc(NS(C)(=O)=O)cc2CC1=O | inactive
11 | CC(C)(C)[S@@](=O)N1Cc2cc(C(=O)NCc3ccccc3F)nc(-c3cccc(-c4cccnc4)c3)c2[C@H]1CCO | inactive
12 | C[C@@H]1CN([C@@H](C)CO)C(=O)c2cc(NC(=O)Cc3cn(C)c4ccccc34)ccc2O[C@@H]1CN(C)C(=O)Nc1cccc2ccccc12 | active
13 | C[C@@H]1CCCCO[C@H](CN(C)Cc2ccc(C(=O)O)cc2)[C@H](C)CN([C@H](C)CO)C(=O)c2cc(NC(=O)Nc3cccc4ccccc34)ccc2O1 | inactive
14 | COc1ccccc1S(=O)(=O)N1C[C@H](O)COC[C@H]2O[C@@H](CC(=O)O)CC[C@@H]21 | inactive
15 | COC(=O)C1=C(C)NC(C)=C(C(=O)NCCCN2CCC(c3ccccc3)(c3ccccc3)CC2)[C@@H]1c1ccc([N+](=O)[O-])cc1 | inactive
16 | COc1ccccc1C#Cc1ccc2c(c1)O[C@H](CN(C)Cc1cccnc1)[C@H](C)CN([C@H](C)CO)S2(=O)=O | inactive
17 | Cn1nnc2c1CCN(C(=O)CS(C)(=O)=O)[C@@H]2COCC1CC1 | inactive
18 | C[C@H]1CN([C@@H](C)CO)C(=O)Cc2cc(NC(=O)Nc3ccccc3)ccc2O[C@H]1CN(C)Cc1ccc(C(F)(F)F)cc1 | active
19 | C[C@H](CO)N1C[C@H](C)[C@@H](CN(C)Cc2ccc(Cl)c(Cl)c2)Oc2ccc(NS(=O)(=O)c3ccccc3)cc2C1=O | inactive
20 | C[C@@H]1CN([C@@H](C)CO)C(=O)c2cc(C#CC(C)(C)O)cnc2O[C@H]1CN(C)C(=O)CN(C)C | inactive
21 | C[C@@H]1CN([C@H](C)CO)C(=O)c2cc(NC(=O)CCN3CCOCC3)ccc2O[C@H]1CN(C)S(=O)(=O)c1ccccc1 | inactive
22 | C[C@@H]1CCCCO[C@H](CN(C)S(C)(=O)=O)[C@@H](C)CN([C@@H](C)CO)C(=O)c2cc(NS(=O)(=O)c3ccc(F)cc3)ccc2O1 | inactive
23 | C=CCOC(=O)[C@@H]1[C@H]2C(=O)O[C@H](c3ccccc3)[C@H](c3ccccc3)N2[C@H](c2ccc(OCCOC(=O)[C@H]3C[C@H]4C(=O)N[C@@H](CCCCN(C)C)C(=O)N4[C@H]3c3cccc(OCCO)c3)cc2)[C@@]12C(=O)Nc1ccc(I)cc12 | inactive
24 | COc1ccc(NC(=O)N(C)C[C@H]2OCCCC[C@@H](C)Oc3ccc(NC(=O)c4ccccc4)cc3C(=O)N([C@H](C)CO)C[C@@H]2C)cc1 | inactive

Row | SMILES | cytotoxicity call
25 | CCC(=O)Nc1ccc2c(c1)C(=O)N(C)C[C@@H](OC)[C@H](C)CN(C(=O)CN1CCOCC1)[C@H](C)CO2 | inactive
26 | COc1ccc(CN(C)C[C@H]2Oc3ccc(NS(=O)(=O)c4cn(C)cn4)cc3CC(=O)N([C@H](C)CO)C[C@@H]2C)cc1 | inactive
27 | N[C@@H]1CC[C@@H](c2ccc(Cl)c(Cl)c2)c2ccccc21 | active
28 | Clc1ccc(-c2cccs2)nn1 | inactive
29 | C[C@@H]1CN([C@@H](C)CO)C(=O)c2cccc(NC(=O)c3ccc(-c4nccs4)cc3)c2O[C@@H]1CN(C)Cc1ccc(C(=O)O)cc1 | inactive
30 | Cc1ccc(S(=O)(=O)N(C)C[C@@H]2Oc3ccc(NS(=O)(=O)c4cccs4)cc3C(=O)N([C@@H](C)CO)C[C@@H]2C)cc1 | inactive
31 | C[C@@H]1CCCCO[C@@H](CN(C)C(=O)c2ccccc2)[C@@H](C)CN([C@H](C)CO)C(=O)c2cc(NC(=O)Nc3ccc(F)cc3)ccc2O1 | inactive
32 | Cc1cn(CCC#N)c2ccccc12 | inactive
33 | C[C@H]1CN([C@@H](C)CO)C(=O)Cc2cc(NS(=O)(=O)c3ccccc3)ccc2O[C@H]1CN(C)Cc1ccc(Cl)c(Cl)c1 | inactive
34 | C[C@@H]1CCCCO[C@H](CN(C)C(=O)Nc2ccc(F)cc2)[C@@H](C)CN([C@@H](C)CO)C(=O)c2cc(NC(=O)CCC(F)(F)F)ccc2O1 | inactive
35 | Cc1noc(C)c1S(=O)(=O)N(C)C[C@@H]1Oc2ccc(NS(=O)(=O)c3ccc(Cl)cc3)cc2C(=O)N([C@H](C)CO)C[C@@H]1C | inactive
36 | C[C@H]1CCCCO[C@@H](CN(C)C(=O)Nc2ccc(C(F)(F)F)cc2)[C@@H](C)CN([C@@H](C)CO)C(=O)c2cc(NS(=O)(=O)c3ccc(Cl)cc3)ccc2O1 | inactive
37 | Cc1ccc(S(=O)(=O)Nc2ccc3c(c2)CC(=O)N([C@H](C)CO)C[C@H](C)[C@@H](CN(C)Cc2ccncc2)O3)cc1 | inactive
38 | C[C@H](CO)N1C[C@H](C)[C@@H](CN(C)Cc2ccc(Cl)c(Cl)c2)Oc2ccc(NS(=O)(=O)c3ccccc3)cc2CC1=O | inactive
39 | O=C(C[C@H]1C[C@@H]2c3cc(NS(=O)(=O)c4ccc(F)cc4)ccc3O[C@@H]2[C@@H](CO)O1)N1CCOCC1 | inactive
40 | O=C(N[C@H]1CC=CC[C@H](CC(=O)N(CCO)Cc2ccccc2)C(=O)NCC(c2ccccc2)OC1=O)OCC1c2ccccc2-c2ccccc21 (stereo not given in full) | inactive
41 | C[C@@H]1CN([C@H](C)CO)C(=O)c2cc(Br)cnc2O[C@@H]1CN(C)S(=O)(=O)c1ccccc1 | inactive
42 | CC(=O)Nc1ncc(CN2CCOCC2)s1 | inactive
43 | C[C@@H]1CN([C@@H](C)CO)C(=O)c2cc(C#CC3(O)CCCC3)cnc2O[C@@H]1CN(C)C(=O)CN(C)C | inactive
44 | CNC(=O)N1CCC(C(N)=O)CC1 | inactive
45 | O=S(=O)(c1c[nH]c2ncccc12)N1CC(S(=O)(=O)N2CCOCC2)C1 | inactive
46 | C[C@@H]1CN([C@@H](C)CO)C(=O)Cc2cc(NC(=O)Nc3ccc(C(F)(F)F)cc3)ccc2O[C@H]1CN(C)S(=O)(=O)c1ccc(Cl)cc1 | inactive
47 | C[C@H](CO)N1C[C@H](C)[C@@H](CN(C)Cc2ccc(Oc3ccccc3)cc2)Oc2cc(-c3ccncc3)ccc2S1(=O)=O | inactive
48 | C[C@H](CO)N1C[C@H](C)[C@@H](CN(C)C(=O)Nc2ccc3c(c2)OCCO3)OCc2cnnn2CCCC1=O | inactive

Row | SMILES | cytotoxicity call
49 | O=S(=O)(N1CCOCC1)n1nnc2ccccc21 | inactive
50 | C[C@@H]1CN([C@@H](C)CO)S(=O)(=O)c2ccc(C#CC3(O)CCCC3)cc2O[C@H]1CN(C)C(=O)Nc1ccc(F)cc1 | inactive
51 | C[C@@H]1CCCCO[C@H](CN(C)Cc2ccc(C(F)(F)F)cc2)[C@@H](C)CN([C@@H](C)CO)C(=O)c2cc(NC(=O)NC3CCCCC3)ccc2O1 | inactive
52 | C[C@@H]1CN([C@@H](C)CO)C(=O)Cc2cc(NC(=O)Nc3ccc(F)cc3)ccc2O[C@H]1CN(C)CC1CCCCC1 | inactive
53 | CC(C)NC(=O)N(C)C[C@@H]1Oc2ccc(NS(=O)(=O)c3cn(C)cn3)cc2CC(=O)N([C@H](C)CO)C[C@@H]1C | inactive
54 | C[C@@H]1CN([C@@H](C)CO)C(=O)c2cc(NC(=O)C3CCCCC3)ccc2O[C@@H](C)CCCCO[C@@H]1CN(C)C(=O)Nc1cccc2ccccc12 | inactive
55 | C[C@@H]1CCCCO[C@H](CN(C)C(=O)Nc2ccc(C(F)(F)F)cc2)[C@@H](C)CN([C@@H](C)CO)C(=O)c2cc(NS(=O)(=O)c3ccc(Cl)cc3)ccc2O1 | active
56 | C[C@@H]1CN([C@@H](C)CO)C(=O)c2cc(NC(=O)Nc3cccc4ccccc34)ccc2O[C@@H](C)CCCCO[C@H]1CN(C)C(=O)Nc1ccc2c(c1)OCO2 | inactive
57 | C[C@@H]1CN([C@H](C)CO)C(=O)c2cc(NC(=O)Nc3ccc(F)cc3)ccc2O[C@@H]1CN(C)C(=O)Nc1cccc2ccccc12 | active
58 | C[C@@H]1CCCCO[C@@H](CN(C)C(=O)c2ccccc2)[C@@H](C)CN([C@@H](C)CO)C(=O)c2cc(NC(=O)CCC(F)(F)F)ccc2O1 | inactive
59 | C[C@]1(C(=O)NCC(F)(F)F)c2ccccc2C(=O)N(Cc2cc(C(F)(F)F)cc(C(F)(F)F)c2)[C@H]1c1ccc(CO)cc1 | inactive
60 | C[C@@H]1CN([C@@H](C)CO)C(=O)c2cc(NS(=O)(=O)c3cccs3)ccc2O[C@@H](C)CCCCO[C@H]1CN(C)C(=O)Nc1cccc2ccccc12 | inactive
61 | C[C@H]1CN([C@@H](C)CO)C(=O)c2cc(NC(=O)CCCN(C)C)ccc2O[C@H]1CN(C)Cc1ccc2c(c1)OCO2 | inactive
62 | C[C@H](CO)N1C[C@H](C)[C@@H](CN(C)Cc2ccc(-c3ccccc3)cc2)OCc2ccccc2-c2c(n(C)c3ccccc23)C1=O | inactive
63 | C[C@@H]1CN([C@@H](C)CO)C(=O)c2cc(NC(=O)CCN3CCOCC3)ccc2O[C@@H]1CN(C)CC1CC1 | inactive
64 | C[C@@H]1CN([C@@H](C)CO)C(=O)c2cccc(NS(=O)(=O)c3ccc(Cl)cc3)c2O[C@@H]1CN(C)Cc1ccc(-c2ccccc2)cc1 | active
65 | NC(=O)c1ccco1 | inactive
66 | C[C@@H]1CN([C@H](C)CO)C(=O)Cc2cc(NS(=O)(=O)c3ccc(F)cc3)ccc2O[C@H]1CN(C)Cc1ccc(Oc2ccccc2)cc1 | active
67 | C[C@H](CO)N1C[C@H](C)[C@@H](CN(C)Cc2ccc(C(=O)O)cc2)Oc2c(NC(=O)Nc3cccc4ccccc34)cccc2C1=O | inactive
68 | C[C@@H]1CN([C@H](C)CO)C(=O)c2cc(NS(=O)(=O)c3ccc(Cl)cc3)ccc2O[C@@H](C)CCCCO[C@@H]1CN(C)Cc1ccc(Cl)c(Cl)c1 | inactive
69 | CC(C)NC(=O)N(C)C[C@H]1OCc2cn(nn2)CCCC(=O)N([C@H](C)CO)C[C@H]1C | inactive
70 | C[C@H]1CN([C@@H](C)CO)C(=O)Cc2cc(NC(=O)Nc3ccc(C(F)(F)F)cc3)ccc2O[C@H]1CN(C)Cc1ccc(-c2ccccc2)cc1 | active
